High-throughput results as filed in PubChem BioAssay.
An excerpt weighted towards active compounds, which were near 1.3% of everything screened.
proKLK7 act = proKLK7 (human) activation, primary screen; P49862; purified proKLK7, EDANS-DABCYL substrate fluorescence; 100% is mature enzyme control, 0% vehicle; activation, % at 7 µM; actives 0.9% (n = 370,000); AID 652039;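 active = activation above the mean of all tested compounds plus 3 SD, computed per campaign excluding outliers beyond control limits, cut at about 13% in these data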
HIF act = HIF pathway transcriptional activation; U2OS HRE-luciferase reporter, luminescence; normalized: DMSO 0%, desferrioxamine 100%; activation, % at 7.5 µM (by protocol); actives 0.32% (n = 300,000);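 active = mean activation of at least 10% of the iron chelator positive control signal, with at least half of replicates also reaching 10%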
GC-B act = GC-B (human) receptor activation | P20594 | HEK293-GC-B cells, CNP EC30, cGMP TR-FRET; 0% at EC30 CNP, 100% saturating CNP | activation, % at 10 µM | actives 0.11% (n = 370,000);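 active = activation at 10 µM reaching about 35% in either raw or pattern-adjusted values, limit read from the data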
GC-A act = GC-A (human) enzyme activation; HEK293 GC-A cells, cGMP TR-FRET, EC30 ANP; 0% at EC30 ANP, 100% saturating ANP; activation, % at 10 µM; actives 0.14% (n = 370,000); in the data active = activation above about 40%
KLK7 act conf = proKLK7 activation, confirmation. shares compounds with proKLK7 act. purified proKLK7, EDANS-DABCYL substrate fluorescence; scaled: vehicle 0, mature enzyme 100. activation, % at 7 µM. actives 68% (n = 3,200);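 active = activation, as change over the incubation, above the mean of all tested compounds plus 3 SD, cut at about 13% in these data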
EDANS-DABCYL int = fluorescence interference counter-screen for KLK7 activators. shares compounds with proKLK7 act. EDANS-DABCYL substrate fluorescence interference, no enzyme, 4 h; solvent 0%, active enzyme control 100%. activation, % at 7 µM. actives 80% (n = 3,200);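 active = activation above the all-compound mean plus 3 SD, ignoring values outside control-based bounds, cut at about 4.8% in these data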;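 note: value is the 4 h activation minus the activation read at time zero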
EDANS interf = optically interferes with EDANS-DABCYL fluorescence, kallikrein-7 activator counter-screen; EDANS-DABCYL peptide fluorescence interference, no enzyme; shares compounds with proKLK7 act; actives 20% (n = 250); EC50, µM; AID 720493;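 active = compounds that raise the fluorescence signal in this interference counterscreen, with EC50 at or below 10 µM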;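 note: intact quenched peptide substrate alone read at 355 nm excitation and 520 nm emission; signal is fluorescence gain from T0 to T4 after four hours at room temperature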
Numbers without * were called inactive; / = not tested or not shown.

SMILES	proKLK7 act	HIF act	GC-B act	GC-A act	KLK7 act conf	EDANS-DABCYL int	others
CCN1CC=C2C(C#N)=C(N)C(C#N)(C#N)C(CCc3ccccc3)C2C1 (stereo not given)	30*	/	3	-2	15*	16*
CCOC(=O)CCSc1nc2c(c(C(F)(F)F)c1C#N)CCC2	-1	-1	5	1	/	/
COc1ccc(NC(=O)c2cc(-c3ccco3)nc3ccccc23)cc1	15*	0	-5	7	14*	20*
CC(=O)Oc1ccc2c(C)c(CC(=O)N3CCN(C(=O)C4COc5ccccc5O4)CC3)c(=O)oc2c1C (stereo not given)	155*	1	1	0	344*	368*
COc1ccc(N=Cc2c(O)n(-c3cccc(C)n3)c(=O)c3ccccc23)cc1	4	0	6	-7	/	/
O=C(C1CCCN1S(=O)(=O)c1ccc(Cl)s1)N1CCN(c2ccccc2)CC1 (stereo not given)	-1	/	-1	0	/	/
Cc1noc(C)c1COC(=O)c1cc(S(=O)(=O)N2CCOCC2)ccc1F	1	/	-3	1	/	/
O=C(NC1CCCCN(Cc2cccc(F)c2)C1=O)c1ccc(F)cc1 (stereo not given)	0	/	-4	3	/	/
CC1CC(C)CN(C(=O)c2cc3c(=O)n4ccccc4nc3s2)C1 (stereo not given)	14*	1	-3	3	14*	12*	EDANS interf=>70
CN1CCN(CCCNC(=O)c2ccc3c(c2)N(Cc2ccc(F)cc2)CCS3)CC1	76*	0	7	-3	-8	-15
CC1CN(C(=O)c2cc3c(=O)n4ccccc4nc3s2)CC(C)O1 (stereo not given)	26*	0	0	4	42*	40*
Cc1ccc(-c2c(C#N)c(N)n(-c3ccc(C)cc3)c(=O)c2C#N)cc1	21*	0	-6	-1	187*	270*
CCN(CC)C(=O)[C@H]1C[C@H](CC(=O)NCc2ccc(OC)c(OC)c2)C(=O)N2CCc3c([nH]c4cc(-c5ccco5)ccc34)[C@]12C	141*	/	-4	-7	68*	76*
CCOC(=O)C1CCN(C(=O)Nc2ccc3snnc3c2)CC1	0	0	-6	0	/	/
O=C(O)c1cc2nccc(-c3ccco3)n2n1	18*	0	4	6	23*	22*
CCc1cc2c(=O)c(Oc3ccccc3)c(C)oc2cc1O	55*	-1	6	-2	65*	78*
O=c1c2ccccc2c(C=NCCO)c(O)n1-c1ccccc1	3	-1	3	0	/	/
COC(=O)C1CN(Cc2ccccc2)CCS(=O)(=O)N1Cc1ccc(OC)cc1 (stereo not given)	1	/	-3	-4	/	/
CCOC(=O)N1CCC2(CC1)NC(=O)c1ccccc1N2	21*	/	1	-1	30*	24*	EDANS interf=>69
CC1CN(S(=O)(=O)c2cccc(C(=O)OCc3cc(=O)oc4cc(O)ccc34)c2)CC(C)O1 (stereo not given)	375*	-1	6	-1	540*	528*
CCOC(=O)c1c(NC(=S)Nc2ccc(Cl)cc2)sc2c1CCN(C)C2	18*	/	2	6	20*	21*
CCc1cc2c(CN3CCN(CCO)CC3)cc(=O)oc2cc1O	49*	0	-2	-10	57*	67*
NC(=O)COC(=O)c1cc(-c2ccco2)nc2ccccc12	161*	0	-3	-3	63*	72*
CC(=O)c1ccc(-c2cccs2)s1	63*	-18	-7	1	63*	69*
O=C(NCCc1ccc(F)cc1)c1ccc(Sc2ccccc2Cl)c([N+](=O)[O-])c1	0	/	-2	4	/	/
SMILES	proKLK7 act	HIF act	GC-B act	GC-A act	KLK7 act conf	EDANS-DABCYL int	others
CCN(CC)CC(=O)NCC1(c2ccccc2)CCCC1	0	-1	-4	-2	/	/
N#C/C(=C\c1cn(-c2ccccc2)nc1-c1ccccc1)S(=O)(=O)c1ccccc1	0	0	-1	0	/	/
COc1ccccc1CNC(=O)CN1C(=O)c2cccc(N)c2C1=O	50*	2	-3	3	-1	44*
CC(C)CCNC(=O)c1cn(C)c2ccc(S(=O)(=O)N3CCCC3)cc2c1=O	0	3	-1	0	/	/
Cn1c2ccccc2c(=O)c2ccc(F)cc21	13*	1	7	3	50*	44*
C=CCOC(=O)COc1ccc2c(C)c(CC)c(=O)oc2c1	27*	-1	14	16	11	13*
Cc1cc(N2CCOCC2)nc2ccc(NC(=S)N3CCCCC3C)cc12 (stereo not given)	21*	1	5	7	12	15*
CCOC(=O)c1c(S(=O)(=O)N2CCCCCC2)c(C)n(C)c1C	0	1	1	1	/	/
COc1ccc2cc(C3=CC(=O)CCC3)ccc2c1	24*	/	5	4	-47	-49
O=C(OCCCN1CCC2(CCC(c3ccccc3)CC2)C1=O)c1ccccc1 (stereo not given)	1	/	7	-4	/	/
Cc1cc(C)n2cc(CSc3ccccn3)nc2n1	1	0	6	2	/	/
CCC1CN(C)C2Cc3c([nH]c4ccccc34)C(=O)CC1C2C(=O)OC (stereo not given)	13*	0	-1	3	7	8.1*
COc1ccc2cc3cc(C(=O)NCc4ccccn4)oc3nc2c1	42*	0	4	6	-18	-4
Cc1ccc2c(c1)C(CS(=O)(=O)NCc1ccc(F)cc1)NC2 (stereo not given)	0	/	7	1	/	/
C=CCN1C(=O)[C@@H](CC(=O)NCc2ccc(OC)c(OC)c2)[C@]2(C(=O)OCC)CCCCC/C=C/12	0	/	-3	-1	/	/
Cc1c(C)c2ccc(OCC(=O)c3ccccc3)cc2oc1=O	-5	2	4	-3	/	/
O=C(OC1CCOC1=O)c1cc(-c2cccs2)nc2ccccc12 (stereo not given)	275*	0	8	51*	139*	189*
COc1ccc(-c2ccc(C#N)c(SCC(=O)NC3CC3)n2)cc1OC	17*	0	8	11	4	2
